The text below walks through data of PubChem BioAssay (NCATS).

Several values for one entry are separate records, joined by “and”; a condition that tells them apart may be missing. Identical values can stand only once. Records with an inconclusive call do not appear. Entries that show only a call come without a potency. Activity calls are given as the source filed them. Calls come from the whole dose curve; as a rule, active = well fitted cell-killing curve with a large enough effect; inconclusive = small, poorly fitted or top-dose-only effect; inactive = flat fitted curve, though single readings scatter.
Potency is the fitted concentration of half-maximal effect.

The test can be described thus: qHTS of pediatric cancer cell lines to identify multiple opportunities for drug repurposing: Primary screen for TC32 cells (AID 1347089). Note: nearly all actives have a fitted effect of over 60% in size. To be noted: TC32 Ewing sarcoma viability, CellTiter-Glo luminescence, 48 h; series mostly up to 45.8 µM; activity change, negative = cytotoxic: at the top concentration. The text has this:
Drug repurposing or repositioning has been offered as a strategy for drug development in oncology programs. This approach has special potential for childhood cancers and other rare or orphan diseases, where the expected return on new drug development has been a disincentive to pharmaceuticals.
In this project we exploit the poly-pharmacology of drugs to discover new indications via phenotypic screening of a panel of 19 well-characterized cell lines derived from solid tumors seen in children and adolescents. The goal is to identify approved drugs with previously unrecognized anticancer properties that has the potential to reveal new mechanisms and biological processes involved in carcinogenesis or drug resistance. We employed a titration-based paradigm (quantitative high-throughput screening or qHTS), where all compounds were tested at multiple concentrations for their effect on cell viability. Concentration-response curves (CRCs) were derived directly from the primary screen, and both potency and efficacy values were used to identify compounds with robust bioactivity profiles. We screened the NIH Chemical Genomics Center (NCGC) Pharmaceutical Collection (NPC) and Mechanism Interrogation Plate (MIPE) small molecule collections of approved and investigational compounds against these cell lines; and measured metabolically active cells after 48 hours of compound treatment as a proxy for cell viability.
Assay Submitter: Nathalia J. Martinez, National Center for Advancing Translational Sciences, National Institutes of Health, Rockville, MD, USA; email: natalia.martinez@nih.gov
[1] Shen, M et al. Quantitative high-throughput phenotypic screening of pediatric cancer cell lines identifies multiple opportunities for drug repurposing. Oncotarget 2017 Dec 19;9(4):4758-4772. PMID 29435139.
The cells were obtained from University of North Carolina (UNC), Pediatric Preclinical Testing Program (PPT), and Coriell Institute (CI).
qHTS cell viability assay:
Cells were assayed in growth media at a density of 500-1,000 cells/well. Five microliters of cells were dispensed into 1,536-well, white, solid-bottom, TC-treated plates (Greiner Bio One) using a multidrop dispenser and incubated at 37 degrees C, 5% CO2, under a humidified atmosphere for 5 hours. Twenty-three nanoliters of compounds and controls (neutral control DMSO or positive control bortezomib at final concentration of 2.3 uM) were subsequently transferred by Kalypsys pintool. For primary screens, the MIPE collection was tested at 11-point dilutions (final concentrations range from 0.78 nM to 46 µM) and the NPC collection at 8-point dilutions (final concentrations range from 0.59 nM to 46 µM). Compounds tested in follow-up screens were assayed at 11-point dilutions. Cells were incubated for 48 hours, followed by addition of 3 uL of CellTiter-Glo (Promega). After a 15min incubation at room temperature, samples were analyzed for luminescence intensity using a ViewLux High-throughput CCD imager equipped with clear filters.
For orientation: qHTS replaces the single test concentration by a dilution series.
On to `COc1cc2c(c(OC)c1OC)-c1ccc(OC)c(=O)cc1[C@@H](NC(C)=O)CC2`, for which the Potency is 7.5 nM (active) and 1.3 nM (active). In the case of `CC(COc1ccccc1)N(CCCl)Cc1ccccc1` (stereo not given), the Potency result was “inactive”. Still for that read-out and setting: the entry for `CCc1cccc2c3c([nH]c12)C(CC)(CC(=O)O)OCC3` (stereo not given) is “inactive”; for `NCCS(=O)(=O)O` it is “inactive”. For the compound `COc1ccccc1OCCNCC(O)COc1cccc2[nH]c3ccccc3c12` (stereo not given), the “activity change, negative = cytotoxic” value was 6.16% (inactive). As to `O=c1c(O)c(-c2ccc(O)c(O)c2)oc2cc(O)cc(O)c12`, the Potency result is “inactive”. Regarding `COc1cc2nc(N3CCN(C(=O)C4COc5ccccc5O4)CC3)nc(N)c2cc1OC` (stereo not given), the Potency result is “inactive”. Same read-out and setting: to `CCC1(c2ccccc2)C(=O)NCNC1=O` belongs “inactive”; to `NCCc1cnc[nH]1`, “inactive”. On to `Cc1cn([C@H]2C[C@H](N=[N+]=[N-])[C@@H](CO)O2)c(=O)[nH]c1=O`, for which the Potency entry was “inactive”. Regarding `CC(C)NCC(O)c1ccc(O)c(O)c1` (stereo not given), the “activity change, negative = cytotoxic” value was 12.4% (inactive). `CC(C)(C)C(=O)Oc1ccc(S(=O)(=O)Nc2ccccc2C(=O)NCC(=O)O)cc1`: the Potency result is “inactive”. Consider `O=C(C1CCCCC1)N1CC(=O)N2CCc3ccccc3C2C1` (stereo not given), for which the Potency result was “inactive”. Turning to `COc1nc(C)nc(Cl)c1NC1=NCCN1`, the Potency entry is “inactive”. Regarding `OCCN1CCN(CCCN2c3ccccc3Sc3ccc(C(F)(F)F)cc32)CC1`, the Potency result was “inactive”. As for `Cc1ccc(C(=O)Nc2ccc(S(=O)(=O)O)c3cc(S(=O)(=O)O)cc(S(=O)(=O)O)c23)cc1NC(=O)c1cccc(NC(=O)Nc2cccc(C(=O)Nc3cc(C(=O)Nc4ccc(S(=O)(=O)O)c5cc(S(=O)(=O)O)cc(S(=O)(=O)O)c45)ccc3C)c2)c1`, the Potency entry was “inactive”.

For the compound `COc1ccc2[nH]cc(CCNC(C)=O)c2c1`, the Potency result was “inactive”. Turning to `CN1C(C(=O)Nc2ccccn2)=C(O)c2ccccc2S1(=O)=O`, the “activity change, negative = cytotoxic” value was 7.42% (inactive).

Consider `NS(=O)(=O)c1cc2c(cc1Cl)NCNS2(=O)=O`, for which the Potency result is “inactive”.

Consider `O=C(CCCN1CCC(O)(c2ccc(Cl)cc2)CC1)c1ccc(F)cc1`, for which the Potency entry is “inactive”.

Consider `COc1cc2nc(N(C)CCCNC(=O)C3CCCO3)nc(N)c2cc1OC` (stereo not given), for which the Potency result was “inactive”.

For `O=C1c2c(O)ccc(O)c2C(=O)c2c(NCCNCCO)ccc(NCCNCCO)c21`, the Potency is 658 nM (active) and 59.2 nM (active). In the case of `CC1(C)O[C@H]2CC(=O)OC[C@]23[C@H]2CC[C@@]4(C)[C@H](c5ccoc5)OC(=O)[C@H]5O[C@]54[C@]2(C)C(=O)C[C@@H]13`, the Potency result is “inactive”. Turning to `CN(C)c1nc(N(C)C)nc(N(C)C)n1`, the Potency result is “inactive”. On to `Cc1cnc(C(=O)NCCc2ccc(S(=O)(=O)NC(=O)NC3CCCCC3)cc2)cn1`, for which the Potency entry is “inactive”.

`CN(CCOc1ccc(NS(C)(=O)=O)cc1)CCc1ccc(NS(C)(=O)=O)cc1`: the Potency entry is “inactive”. As for `CN1CCN(C2=Nc3cc(Cl)ccc3Nc3ccccc32)CC1`, the Potency result was “inactive”.

As to `CN1CCC(=C2c3ccccc3CC(=O)c3sccc32)CC1`, the Potency result is “inactive”. In the case of `NCCCCCC(=O)O`, the Potency entry is “inactive”. With `CN1CCN(CCCN2c3ccccc3Sc3ccc(Cl)cc32)CC1`, the Potency result is “inactive”.

Take `CCC1(C)CC(=O)NC1=O` (stereo not given): the Potency result is “inactive”. Consider `CC(=O)OCC(CCn1cnc2cnc(N)nc21)COC(C)=O`, for which the Potency entry was “inactive”. Same read-out and setting: the entry for `Clc1ccc2nsnc2c1NC1=NCCN1` is “inactive”; for `COc1ccc(CCN(C)CCCC(C#N)(c2ccc(OC)c(OC)c2)C(C)C)cc1OC` (stereo not given) it is “inactive”. For the compound `NC(=O)OCC(COC(N)=O)c1ccccc1`, the Potency result is “inactive”. Consider `NC(CO)C(=O)NNCc1ccc(O)c(O)c1O` (stereo not given), for which the Potency result was “inactive”. In the case of `O=C1N(c2ccccc2)c2ccccc2C1(Cc1ccncc1)Cc1ccncc1`, the Potency result is “inactive”. Consider `COC(=O)Nc1nc2ccc(C(=O)c3cccs3)cc2[nH]1`, for which the Potency is 46.6 nM (active) and 236 nM (active).

As to `COc1ccc2c(c1)c(CC(=O)O)c(C)n2C(=O)c1ccc(Cl)cc1`, the Potency result is “inactive”.

Consider `Cn1c(=O)c2[nH]cnc2n(C)c1=O`, for which the Potency entry is “inactive”.
